From PubChem
Autofluor counter: counter-screen for toxin protease inhibitors: compound fluorescence; compound autofluorescence counterscreen, microsphere flow cytometry; stronger effect = higher value; fluorescence intensity (no concentration beside the values); hit rate 3.1% among 360,000; AID 624483; in the data active = fluorescence intensity above about 16000; inconclusive = no clear call, values can overlap the other calls
BoNT-F LC inh: blocks Botulinum neurotoxin F light chain protease; Multiplex microsphere protease cleavage assay, flow cytometry; inhibition, % at 10 µM; hit rate 0.22% among 360,000; in the data active = inhibition above about 35%, passing the limit was not always enough; inconclusive = no clear call, values can overlap the other calls; note: plate controls were buffer without enzyme for full effect and enzyme alone for no effect
BoNT-A LC inh2: inhibitors of Botulinum neurotoxin A light chain protease; multiplex microsphere protease substrate cleavage, flow cytometry; AID 588499; inhibition, % at 10 µM; hit rate 0.17% among 360,000; in the data active = inhibition above about 30%; inconclusive = no clear call, values can overlap the other calls; note: plate controls were buffer without enzyme for full effect and enzyme alone for no effect
Anthrax LF prot: blocks Bacillus anthracis lethal factor protease; P15917; hit rate 0.12% among 360,000; AID 588501; inhibition, % at 10 µM; multiplex microsphere protease cleavage assay, LF; in the data active = inhibition above about 30%; inconclusive = no clear call, values can overlap the other calls; note: plate controls were buffer without enzyme for full effect and enzyme alone for no effect
BoNT-A LC CP1: inhibitors of Botulinum neurotoxin A light chain protease | hit rate 3% among 720 | inhibition, % at 10 µM | multiplex microsphere protease assay, flow cytometry | AID 602139 | shares compounds with BoNT-F LC inh; in the data active = inhibition above about 32%
BoNT-F LC CP1: blocks botulinum neurotoxin F light chain protease. shares compounds with BoNT-F LC inh. multiplex microsphere protease cleavage assay, flow cytometry. inhibition, % at 10 µM. 720 tested, under 10 active. AID 602140
Anthrax LF CP1: inhibitors of Bacillus anthracis lethal factor protease | inhibition, % at 10 µM | shares compounds with BoNT-F LC inh | 720 tested, under 10 active | multiplex microsphere protease cleavage assay, LF
An asterisk follows results filed as active; ? = inconclusive. A selection: hits, their analogues and other compounds. The true share with any hit is near 3.5%. Unless noted, the rule behind the calls is not given here.

SMILES | Autofluor counter | BoNT-F LC inh | BoNT-A LC inh2 | Anthrax LF prot | others
CC(C)Cc1nc2oc3c(NCc4cccnc4)ncnc3c2c2c1CCC2 | 9172 | -0.9 | 0.4 | -6.7
C=CCc1cccc(CNn2cnnc2)c1O | 4273 | 42.6* | -1.2 | 3.0 | BoNT-A LC CP1=-0.9;BoNT-F LC CP1=-0.4;Anthrax LF CP1=-4.1
CC(c1ccccc1)C(OC(=O)c1cccc([N+](=O)[O-])c1C(=O)O)c1ccccc1 (stereo unspecified) | 4150 | 13.2 | 0.3 | -0.1
COc1cnc(-c2ccccn2)nc1Oc1ccccc1Cl | 9641 | -3.5 | -1.4 | -13.8
CCc1ccc(NC(=O)CSC2=C(C#N)C(c3ccc4c(c3)OCO4)CC(=O)N2)cc1 (stereo unspecified) | 9177 | 2.6 | 0.6 | -3.0
COCCCNCCCCOc1ccc(Br)cc1C | 2506 | 36.1* | 4.6 | -1.0 | BoNT-A LC CP1=5.2;BoNT-F LC CP1=-9.8;Anthrax LF CP1=-2.1
CC(=O)Nc1ccc(NC2=Nc3ccccc3N3C2=Nc2c(c(C)nn2-c2ccccc2)C3c2ccccc2)cc1 (stereo unspecified) | 3420 | 32.4 | 147.0* | 68.2*
O=C1NC[C@H](CCCCN2C[C@H](Cc3ccccc3)N(CCC3CCCCC3)C(=O)C2=O)N(CCc2ccccc2)C1=O | 4644 | -2.3 | 0.0 | -3.2
NS(=O)(=O)c1ccc(NCc2c(F)cccc2Cl)cc1 | 8836 | 45.7* | 38.3* | -8.0 | BoNT-A LC CP1=0.7;BoNT-F LC CP1=-0.3;Anthrax LF CP1=-2.6
CN(C)CCN(CC1CCCN(Cc2ccccc2F)C1)C(=O)c1ccc(Cl)cc1 (stereo unspecified) | 3527 | 44.5* | 1.6 | 9.0 | BoNT-A LC CP1=-0.4;BoNT-F LC CP1=-4.2;Anthrax LF CP1=0.2
CC(C)C[C@H]1CN(CCCC[C@@H]2CNC(=O)C(=O)N2CC2CCCCC2)C(=O)C(=O)N1Cc1ccccc1 | 5546 | -6.6 | -0.3 | -5.6
CCOCCCNC(=O)CN1C(=O)c2cccc3cccc1c23 | 3541 | 38.9* | 3.2 | -4.4 | BoNT-A LC CP1=-0.9;BoNT-F LC CP1=-5.1;Anthrax LF CP1=-2.5
CC(C)c1[nH]nc2c1C(c1cccs1)C(C#N)=C(N)O2 (stereo unspecified) | 20949* | -5.5 | -3.5 | 1.9
COc1ccc(S(=O)(=O)N2CCCCCC2)cc1N(C)S(=O)(=O)c1ccc(Cl)cc1 | 5279 | 36.9* | 2.4 | 1.7 | BoNT-A LC CP1=0.4;BoNT-F LC CP1=-4.7;Anthrax LF CP1=-4.1
CCOc1cccc(-c2nnc(SCC(=O)Nc3ccc(OC)c(OC)c3)n2N)c1 | 4218 | 9.9 | 0.8 | -7.9
Cc1cc(=O)oc2cc(OCC3CC(c4ccc(N(C)C)cc4)=NO3)ccc12 (stereo unspecified) | 3293 | 9.3 | 0.8 | 3.8
C[C@@H]1CN([C@H](C)CO)C(=O)CCCn2nncc2CO[C@H]1CN(C)Cc1ccc2c(c1)OCO2 | 3622 | -1.7 | 0.0 | -2.8
CCOC(=O)[C@]12CCC=C1N(Cc1ccco1)C(=O)[C@H](CC(=O)N1CCCC1)C2 | 5096 | -2.7 | 0.6 | -2.4
Cn1nc(C(C)(C)C)cc1C(=O)N1CCCCC1c1cc(C(=O)Nc2ccc(F)c(Cl)c2)no1 (stereo unspecified) | 3330 | -4.6 | 0.4 | 4.5
COc1ccc(NC(=O)C(NC(=O)OC(C)(C)C)C(C)OCc2ccccc2)cc1 (stereo unspecified) | 21191* | -7.5 | ? | 0.4
CN(CC(=O)NCCc1ccc(S(N)(=O)=O)cc1)Cc1c(F)cccc1Cl | 3568 | 40.5* | -1.5 | 4.8 | BoNT-A LC CP1=1.2;BoNT-F LC CP1=-3.6;Anthrax LF CP1=-5.1
Cc1ccc(N2C(=O)C3ON(c4ccccc4)C(c4ccncc4)C3C2=O)c(C)c1 (stereo unspecified) | 4259 | -1.8 | 0.2 | -6.0
COc1ccc(/C=N/NC(=S)Nc2ccccc2)cc1COc1cccc(C)c1C | 4946 | 0.4 | -0.5 | -8.0
O=C(CSc1nnc(C2CC2)n1C1CC1)N1CCN(c2ccc(O)cc2)CC1 | 2905 | -12.0 | -0.2 | -6.4
NS(=O)(=O)c1ccc(CCNC2CC(=O)N(CCc3ccccc3)C2=O)cc1 (stereo unspecified) | 7354 | 157.6* | 5.7 | 52.0* | BoNT-A LC CP1=1.2;BoNT-F LC CP1=1.4;Anthrax LF CP1=3.5
SMILES | Autofluor counter | BoNT-F LC inh | BoNT-A LC inh2 | Anthrax LF prot | others
O=C(CCN1CCOCC1)c1ccc(Br)cc1 | 4225 | 40.3* | 5.5 | -4.0 | BoNT-A LC CP1=0.2;BoNT-F LC CP1=-5.2;Anthrax LF CP1=-1.4
CN1C(=S)SC(C)(NO)C1(C)C (stereo unspecified) | 18153* | -11.0 | -8.8 | -6.4
O=C(CSc1ncn(-c2ccccc2)n1)N1CCc2ccccc21 | 4546 | -7.5 | 1.3 | -0.5
CN(C(=O)c1cccc(NC(=O)Cc2cccc(NC(=O)C3CCCN(C(=O)C4CCCCC4)C3)c2)c1)C1CCC1 (stereo unspecified) | 3460 | -1.7 | -0.2 | -3.7
Nc1nc2ccccc2n1CCOc1ccc(F)cc1 | 4168 | 42.2* | -3.9 | -0.9 | BoNT-A LC CP1=-0.7;BoNT-F LC CP1=-2.0;Anthrax LF CP1=2.9
O=C(Nc1cccnc1)c1cc(F)c(F)cc1Cl | 4323 | -7.2 | -1.0 | -0.1
O=C(Nc1ccccc1C(=O)NC1CCCCC1)c1ccccc1 | 4867 | 8.0 | 2.8 | 0.5
CNC(=O)OC1CC2CC1[C@H]1CCCCN1C2=O (stereo partly specified) | 5895 | 1.5 | -0.5 | 8.2
COc1ccc(C(=O)NCCn2ccc3ccccc32)c(OC)c1 | 10678 | -1.2 | 8.9 | 14.3 | BoNT-A LC CP1=0.5;BoNT-F LC CP1=0.0;Anthrax LF CP1=5.5
CCOC(=O)Cc1csc(NC(=O)NC2(C(F)(F)F)Oc3ccccc3O2)n1 | 16388* | -4.1 | -1.2 | -4.2
Cc1ccc(C(C(=O)NC2CCCCC2)N(C(=O)c2csnn2)C2CCCC2)o1 (stereo unspecified) | 22165* | -0.3 | 0.7 | -2.8
O=C(CSc1ncccn1)NC1CCCC1 | 3734 | 0.7 | -0.1 | 0.8
COc1ccc2c(=O)cc(-c3ccccc3F)oc2c1 | 3780 | 46.1* | 4.9 | 1.5
CC1CCN(S(=O)(=O)c2cccc(-c3nnc(-c4cccnc4)o3)c2)CC1 | 3713 | -1.7 | 0.2 | -4.0
Cc1cc[n+]2c3c(cccc13)CCC2 | 20480* | -4.9 | -0.2 | -11.6
CC1(C)Cc2nc3nc(SCC(=O)NCCc4ccccc4)n(-c4ccccc4)c(=O)c3cc2CO1 | 16362* | 3.9 | 0.9 | -2.4
CC(=O)N1N=C(c2ccco2)CC1c1ccc(C)cc1 (stereo unspecified) | 2678 | -10.9 | -0.5 | -3.0
CCCCCn1c(=O)c(C(=O)c2ccccc2)nc2ccccc21 | 18403* | 2.7 | ? | -11.9
CCCc1nc(S(=O)(=O)Cc2ccc(Cl)cc2Cl)n[nH]1 | 17841* | 8.2 | 4.8 | 0.1
CCn1c2ccccc2c2nc3cc(OC)c(OC)cc3nc21 | 5340 | 31.5 | 50.3* | 23.4 | BoNT-A LC CP1=22.7;BoNT-F LC CP1=4.1;Anthrax LF CP1=8.7
Cc1ccc(S(=O)(=O)N2CCCC(C(=O)NCCCN3CCCCC3C)C2)cc1 (stereo unspecified) | 25210* | 0.5 | 1.8 | 1.6
CCNC(=O)C1(C)CCCN(Cc2cc(-c3ccccc3)n(C)n2)C1 (stereo unspecified) | 3722 | -10.4 | -0.7 | -1.2
CCN(CC)c1nc2cc(OC)ccc2cc1C#N | 5562 | 23.1 | 30.8* | 19.1 | BoNT-A LC CP1=3.3;BoNT-F LC CP1=1.9;Anthrax LF CP1=-1.7
O=C(OCCN=C1NS(=O)(=O)c2ccccc21)c1ccncc1 | 10489 | 0.4 | 0.6 | -0.2
COc1ccc(N(C(=O)c2cccc([N+](=O)[O-])c2)S(=O)(=O)c2ccc3c(c2)n(C)c(=O)n3C)cc1 | 16542* | -0.2 | ? | -4.6
COc1cnn(C(C)(C)C)c(=O)c1Cl | 19156* | 6.5 | ? | -6.8
COc1cnc(-c2ccccn2)nc1Oc1ccc(Cl)cc1 | 16340* | 2.5 | -0.2 | 1.6
CCOc1ccc(C(=O)CN2C(=O)NC3(CCCc4ccccc43)C2=O)cc1 (stereo unspecified) | 2789 | 1.6 | 0.1 | -5.1
COc1ccc(Cl)cc1Cn1c(C)c(C(=O)NCc2ccc3c(c2)OCCO3)sc1=O | 4032 | 7.2 | -0.9 | 5.1
Cc1ccc2nc3c(nc2c1)-c1ccccc1C3=O | 23481* | -0.4 | 0.3 | 0.7
